These results are taken from PubChem BioAssay (NCI).

About 83,000 compounds went through this panel and 20% of them were active in at least one assay; those are over-represented in the sample as a whole.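 In brief: 96-well plates, 48 h treatment, single concentration, percent growth endpoint.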 A number with no mark means an inactive call. The source made the active and inactive calls. How the source made its calls: active means growth percent below 10; inactive means the rest.

Assay in all cases: NCI-60 one-dose screen, 48 h (100 = growth as untreated, 0 = no growth, -100 = all killed)
Details in all cases: 10 µM unless noted

For assay [1], the system named is RPMI-8226 leukemia.
Assay [2] relates to OVCAR-8 ovarian.
Assay [3] deals with OVCAR-5 ovarian.
Assay [4] deals with OVCAR-4 ovarian.
For assay [5], the system named is IGROV1 ovarian.
In assay [6] the test system is OVCAR-3 ovarian.
For assay [7], the system named is HS 578T breast.
The subject of assay [8] is NCI/ADR-RES ovarian.
Assay [9] concerns BT-549 breast.
The subject of assay [10] is MDA-MB-435 melanoma.
In assay [11] the test system is SW-620 colon.
In assay [12] the test system is MCF7 breast.
Assay [13] has as its system HCT-116 colon.
The subject of assay [14] is HCC-2998 colon.
In assay [15] the test system is KM12 colon.
Assay [16] deals with SK-OV-3 ovarian.
In assay [17] the test system is T-47D breast.

Turning to `CCN1C(=O)N(CC)C2Nn3c(s/c(=C4\C(=O)N(C5CCCC5)c5ccccc54)c3=O)=NC21` (configuration not stated), the growth is 54.1% in [1]; 60.2% in assay [2]; 77.5% in assay [3]; 55.7% in [4]; 67.3% in [5]; 40.8% in assay [6]. Also, the growth in assay [7] was 62%; in assay [8], 10.9%; in [9] it was 79.3%; in assay [10] it was -15.9% (active); in [11], 53.9%; in [12] it was 45.7%. For the same molecule, the growth in assay [13] is 19.8%; in [14], 91.8%; in assay [15], 23.8%.

Consider `COc1cc(/C=C2\C=C(c3ccc(F)cc3)N(Cc3ccccc3)C2=O)cc(OC)c1OC`, for which the growth in assay [2] is 48.8%; in assay [3] it was 89.6%; in assay [4] it was 51%; in [16] it was 99.3%; in assay [5], 84.4%; in [6] it was 70.3%. Also, the growth in [7] is 87.1%; in [8], 62.1%; in assay [17], 49.1%; in assay [9], 77.3%; in assay [10], 75.2%; in [11] it was 77.4%. Further, the growth in assay [12] is 50.8%; in [13], 42.2%; in [14] it was 103%; in [15] it was 63.1%.

Take `COc1cc(NC(=O)CCl)ccc(=O)c1`: the growth is 87.6% in assay [2]; 93.2% in assay [3]; 75% in assay [4]; 73.9% in [16]; 58.1% in assay [5]; 61.1% in assay [6]. The growth is 72.2% in assay [7]; 92% in [8]; 67.1% in [17]; 69.8% in [10]; 69.8% in [11]; 56.8% in [12]. Further, the figures for the growth in [13], in assay [14] and in assay [15] were 62.6%, 105% and 89.6%, respectively.

For the molecule `COc1cc(/C=C2\CCCC3=C2N=C2SC(C)=NN2C3c2cc(OC)c(OC)c(OC)c2)cc(OC)c1OC` (configuration not stated), the growth in [1] is -25.6% (active); in assay [2], 4.84% (active); in assay [3], 67.3%; in assay [4], 54.3%; in assay [16], 60.3%; in assay [6], 21.2%. In addition, the growth in [7] was 25%; in assay [8], 8.69% (active); in assay [17] it was 37.6%; in [10], -63.9% (active); in assay [11], 10.3%; in assay [12] it was 12.5%. The growth in assay [13] is -71.6% (active); in [14] it was 55.4%; in [15], -37.8% (active).

With `COc1ccc(Cl)cc1NC(N)=S`, the growth in [2] is 108%; in [3], 113%; in [4], 94.8%; in assay [16] it was 118%; in assay [6] it was 108%; in assay [7], 104%. The growth is 105% in assay [8]; 96.3% in assay [17]; 107% in assay [9]; 104% in assay [10]; 104% in [11]; 96.2% in [12]. Moreover, the growth is 102% in assay [13], 102% in [14] and 105% in assay [15].

For `C=CCc1cc(Cl)cc2c(OC(C)=O)c(C(C)=O)c(-c3ccccc3)nc12`, the growth in assay [1] was 97.4%; in assay [2], 113%; in assay [3], 111%; in assay [4] it was 100%; in [5] it was 82.3%; in assay [6], 107%. The growth in [7] is 102%; in assay [8] it was 119%; in assay [17], 90.8%; in [9], 116%; in assay [10], 108%; in assay [11], 107%. For the same molecule, the growth in assay [12] is 82.1%; in [13], 105%; in assay [14], 118%; in [15], 99.5%.

For the molecule `CCc1c(C(=O)Nc2ccc3ccccc3c2)[nH]c(C)c1C(C)=O`, the growth is 104% in assay [2]; 101% in assay [3]; 76.7% in [4]; 99.7% in assay [16]; 108% in [5]; 103% in assay [6]. For the same molecule, the growth in assay [7] is 98.5%; in [8] it was 94.8%; in [17], 83.6%; in [9], 112%; in assay [10] it was 78.7%; in assay [11] it was 99.5%. The growth was 99.5% in assay [13], 99.1% in assay [14] and 84.7% in assay [15].
